Compounds without any hit were thinned out: in the full panel of roughly 79,000, 15% have a hit. Values without a mark were called inactive. The source made the active and inactive calls. No stated cut-off is given here; in the data, active means growth inhibition above about 70%; inactive means the rest.
Assays:
[1] = NCI Yeast Anticancer Drug Screen. Data for the rad52 strain (AID 147);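 further: 0% = growth of vehicle-treated control cultures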; settings: S. cerevisiae rad52 mutant growth inhibition, stronger effect = higher value
How it was run: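 Measured: yeast growth inhibition. System: strain with a defined DNA damage repair alteration. Reference: vehicle-treated control cultures.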

[2] = NCI Yeast Anticancer Drug Screen. Data for the wt1 strain (AID 149);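 further: 0% = growth of vehicle-treated wt1 cultures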; settings: S. cerevisiae wt1 strain (SPY 50644) growth inhibition, stronger effect = higher value
How it was run: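 Readout: yeast growth inhibition, normalised to vehicle controls, in the wt1 strain exposed to test compounds.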

[3] = NCI Yeast Anticancer Drug Screen. Data for the mgt1 strain (AID 153); settings: S. cerevisiae mgt1 mutant growth inhibition, stronger effect = higher value
How it was run: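 After exposure of the mgt1 yeast mutant to compound, growth was measured and reported as inhibition compared with vehicle controls.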

[4] = NCI Yeast Anticancer Drug Screen. Data for the rad50 strain (AID 155);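 further: 0% = growth of vehicle-only cultures of the same strain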; settings: S. cerevisiae rad50 strain growth inhibition, stronger effect = higher value
How it was run: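 Compounds were tested on a yeast strain with an engineered DNA damage repair alteration; the reported value is growth inhibition normalised to vehicle treatment.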

[5] = NCI Yeast Anticancer Drug Screen. Data for the mec2-1 strain (AID 157); settings: S. cerevisiae mec2-1 strain, stronger effect = higher value
How it was run: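 Test agents were screened against the mec2-1 yeast strain, with defined DNA repair or cell cycle alteration. Growth was scored as inhibition against vehicle-only controls.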

[6] = NCI Yeast Anticancer Drug Screen. Data for the rad14 strain (AID 159);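 further: 0% = growth of vehicle-treated control cultures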; settings: S. cerevisiae rad14 strain growth inhibition, stronger effect = higher value
How it was run: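 Compound-treated yeast with a defined DNA-repair lesion; growth inhibition normalised to vehicle-treated cultures.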

[7] = NCI Yeast Anticancer Drug Screen. Data for the sgs1 mgt1 strain (AID 161);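 further: 0% = growth of cultures given vehicle only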; settings: S. cerevisiae sgs1 mgt1 strain, stronger effect = higher value
How it was run: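 Genetically altered yeast, compound exposure, growth inhibition relative to vehicle.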

[8] = NCI Yeast Anticancer Drug Screen. Data for the CLN2oe strain (AID 163);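 further: 0% = growth of vehicle-only control cultures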; settings: S. cerevisiae CLN2oe strain, stronger effect = higher value
How it was run: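 Here, growth inhibition in a cell-cycle-altered yeast strain after compound exposure was quantified against vehicle control growth.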

[9] = NCI Yeast Anticancer Drug Screen. Data for the cln2 rad14 strain (AID 165);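 further: 0% = growth equal to vehicle treated cultures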; settings: S. cerevisiae cln2 rad14 strain, stronger effect = higher value
How it was run: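 Growth of compound-exposed yeast (cln2 rad14 genotype) measured and expressed as inhibition relative to vehicle.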

[10] = NCI Yeast Anticancer Drug Screen. Data for the bub3 strain (AID 167); settings: S. cerevisiae bub3 mutant strain, stronger effect = higher value
How it was run: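 Growth of a checkpoint-deficient yeast mutant is measured after compound exposure. Values represent inhibition relative to vehicle.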

[11] = NCI Yeast Anticancer Drug Screen. Data for the wt2 strain (AID 169);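 further: 0% = growth of vehicle-treated yeast cultures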; settings: S. cerevisiae wt2 strain growth inhibition, stronger effect = higher value
How it was run: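 Genetically defined yeast strains from a DNA-repair/cell-cycle panel were used. Compound-exposed yeast growth was measured, and the inhibition was calculated relative to vehicle treatment.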

[12] = NCI Yeast Anticancer Drug Screen. Data for the mlh1 strain (AID 171);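 further: 0% = growth of vehicle-treated control cultures of the same strain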; settings: S. cerevisiae mlh1 strain growth inhibition, stronger effect = higher value
How it was run: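 Here the genetically defined yeast mutant is grown with each compound, and the extent to which its growth falls below that of vehicle-exposed cells is reported.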

[13] = NCI Yeast Anticancer Drug Screen. Data for the sgs1 strain (AID 173);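 further: 0% = growth of vehicle-only control cultures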; settings: S. cerevisiae sgs1 mutant, stronger effect = higher value
How it was run: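 Relative growth inhibition, referenced to vehicle, was determined in a yeast strain with a defined alteration affecting DNA damage repair or cell cycle control after compound exposure.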

[14] = NCI Yeast Anticancer Drug Screen. Data for the mlh1 rad18 strain (AID 175); settings: S. cerevisiae mlh1 rad18 strain growth inhibition, stronger effect = higher value
How it was run: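 In this whole-cell yeast screen, a strain with altered DNA damage repair is challenged with compound, and its growth is measured against matched vehicle-treated controls.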

[15] = NCI Yeast Anticancer Drug Screen. Data for the rad18 strain (AID 177); settings: S. cerevisiae rad18 mutant growth inhibition, stronger effect = higher value
How it was run: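 Screen uses a yeast strain with a defined lesion in DNA damage repair; compound effect is read as loss of growth compared to untreated vehicle cultures.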

[16] = at 5.0 µM (retest, dose inferred, filed as 0.5)
[17] = at 50.0 µM (retest, dose inferred, filed as 5.0)

With `c1ccc2c(OCC3CO3)cccc2c1` (stereo unspecified) the growth inhibition ([1]; at 1.2 µM) was 3%, the growth inhibition ([1]; at 3.7 µM) was 12% and the growth inhibition ([1]; at 11.0 µM) was 45%. The growth inhibition ([1]; at 33.0 µM) was 86% (active), the growth inhibition ([1]; at 100.0 µM) was 94% (active) and the growth inhibition ([2]; at 1.2 µM) was -2%. It also gave a growth inhibition ([2]; at 3.7 µM) of 0%, a growth inhibition ([2]; at 11.0 µM) of 0% and a growth inhibition ([2]; at 33.0 µM) of 4%. The growth inhibition ([2]; at 100.0 µM) was 18%, the growth inhibition ([3]; at 1.2 µM) was -1% and the growth inhibition ([3]; at 3.7 µM) was -1%. For the same compound, the growth inhibition ([3]; at 11.0 µM) was 0%, the growth inhibition ([3]; at 33.0 µM) was 4% and the growth inhibition ([3]; at 100.0 µM) was 32%. It also gave a growth inhibition ([4]; at 1.2 µM) of 0%, a growth inhibition ([4]; at 3.7 µM) of 12% and a growth inhibition [4, 16] of 36%. The growth inhibition ([4]; at 11.0 µM) was 66%, the growth inhibition ([4]; at 33.0 µM) was 89% (active) and the growth inhibition [4, 17] was 94% (active). For the same compound, the growth inhibition ([4]; at 50.0 µM) was 92.8% (active), the growth inhibition ([4]; at 100.0 µM) was 95% (active) and the growth inhibition ([5]; at 1.2 µM) was 1%. It also gave a growth inhibition ([5]; at 3.7 µM) of 4%, a growth inhibition [5, 16] of 6% and a growth inhibition ([5]; at 11.0 µM) of 10%. For the same compound, the growth inhibition ([5]; at 33.0 µM) was 32%, the growth inhibition [5, 17] was 75% (active) and the growth inhibition ([5]; at 50.0 µM) was 49.3%. For the same compound, the growth inhibition ([5]; at 100.0 µM) was 91% (active), the growth inhibition ([6]; at 1.2 µM) was -1% and the growth inhibition ([6]; at 3.7 µM) was -3%. For the same compound, the growth inhibition ([6]; at 11.0 µM) was 1%, the growth inhibition ([6]; at 33.0 µM) was 17% and the growth inhibition ([6]; at 100.0 µM) was 89% (active). For the same compound, the growth inhibition [7, 16] was 50%, the growth inhibition [7, 17] was 83% (active) and the growth inhibition ([7]; at 50.0 µM) was 84.5% (active). For the same compound, the growth inhibition ([8]; at 1.2 µM) was -4%, the growth inhibition ([8]; at 3.7 µM) was -3% and the growth inhibition ([8]; at 11.0 µM) was -2%. For the same compound, the growth inhibition ([8]; at 33.0 µM) was 2%, the growth inhibition ([8]; at 100.0 µM) was 4% and the growth inhibition [9, 16] was 3%. For the same compound, the growth inhibition [9, 17] was 71% (active), the growth inhibition ([9]; at 50.0 µM) was 63.8% and the growth inhibition ([10]; at 1.2 µM) was -3%. The growth inhibition ([10]; at 3.7 µM) was -5%, the growth inhibition [10, 16] was -12% and the growth inhibition ([10]; at 11.0 µM) was -11%. For the same compound, the growth inhibition ([10]; at 33.0 µM) was -12%, the growth inhibition [10, 17] was -8% and the growth inhibition ([10]; at 50.0 µM) was 13.2%. The growth inhibition ([10]; at 100.0 µM) was 21%, the growth inhibition ([11]; at 1.2 µM) was -2% and the growth inhibition ([11]; at 3.7 µM) was 7%. For the same compound, the growth inhibition ([11]; at 11.0 µM) was 0%, the growth inhibition ([11]; at 33.0 µM) was 5% and the growth inhibition ([11]; at 100.0 µM) was 25%. For the same compound, the growth inhibition ([12]; at 1.2 µM) was 0%, the growth inhibition ([12]; at 3.7 µM) was 1% and the growth inhibition ([12]; at 11.0 µM) was 5%. For the same compound, the growth inhibition ([12]; at 33.0 µM) was 10%, the growth inhibition ([12]; at 100.0 µM) was 40% and the growth inhibition ([13]; at 1.2 µM) was 15%. For the same compound, the growth inhibition ([13]; at 3.7 µM) was 41%, the growth inhibition ([13]; at 11.0 µM) was 72% (active) and the growth inhibition ([13]; at 33.0 µM) was 88% (active). For the same compound, the growth inhibition ([13]; at 100.0 µM) was 93% (active), the growth inhibition [14, 16] was 14% and the growth inhibition [14, 17] was 86% (active). The growth inhibition ([14]; at 50.0 µM) was 82.1% (active), the growth inhibition ([15]; at 1.2 µM) was 18% and the growth inhibition ([15]; at 3.7 µM) was 55%. For the same compound, the growth inhibition ([15]; at 11.0 µM) was 86% (active), the growth inhibition ([15]; at 33.0 µM) was 95% (active) and the growth inhibition ([15]; at 100.0 µM) was 98% (active).

For `O=C1/C(=C/c2ccccc2)CCCC1CN1CCCCC1` (stereo unspecified), the growth inhibition ([1]; at 1.2 µM) was 13%, the growth inhibition ([1]; at 3.7 µM) was 35% and the growth inhibition ([1]; at 11.0 µM) was 56%. For the same compound, the growth inhibition ([1]; at 33.0 µM) was 72% (active), the growth inhibition ([1]; at 100.0 µM) was 78% (active) and the growth inhibition ([2]; at 1.2 µM) was 10%. For the same compound, the growth inhibition ([2]; at 3.7 µM) was 19%, the growth inhibition ([2]; at 11.0 µM) was 28% and the growth inhibition ([2]; at 33.0 µM) was 31%. It also gave a growth inhibition ([2]; at 100.0 µM) of 34%, a growth inhibition ([3]; at 1.2 µM) of 16% and a growth inhibition ([3]; at 3.7 µM) of 44%. The growth inhibition ([3]; at 11.0 µM) was 59%, the growth inhibition ([3]; at 33.0 µM) was 85% (active) and the growth inhibition ([3]; at 100.0 µM) was 96% (active). The growth inhibition ([4]; at 1.2 µM) was 13%, the growth inhibition ([4]; at 3.7 µM) was 26% and the growth inhibition [4, 16] was 29%. The growth inhibition ([4]; at 11.0 µM) was 39%, the growth inhibition ([4]; at 33.0 µM) was 61% and the growth inhibition [4, 17] was 79% (active). The growth inhibition ([4]; at 50.0 µM) was 72.3% (active), the growth inhibition ([4]; at 100.0 µM) was 68% and the growth inhibition ([5]; at 1.2 µM) was 16%. For the same compound, the growth inhibition ([5]; at 3.7 µM) was 22%, the growth inhibition [5, 16] was 32% and the growth inhibition ([5]; at 11.0 µM) was 34%. For the same compound, the growth inhibition ([5]; at 33.0 µM) was 48%, the growth inhibition [5, 17] was 74% (active) and the growth inhibition ([5]; at 50.0 µM) was 75.2% (active). The growth inhibition ([5]; at 100.0 µM) was 57%, the growth inhibition ([6]; at 1.2 µM) was 48% and the growth inhibition ([6]; at 3.7 µM) was 70% (active). For the same compound, the growth inhibition ([6]; at 11.0 µM) was 92% (active), the growth inhibition ([6]; at 33.0 µM) was 98% (active) and the growth inhibition ([6]; at 100.0 µM) was 98% (active). For the same compound, the growth inhibition [7, 16] was 40%, the growth inhibition [7, 17] was 80% (active) and the growth inhibition ([7]; at 50.0 µM) was 85.7% (active). It also gave a growth inhibition ([8]; at 1.2 µM) of 40%, a growth inhibition ([8]; at 3.7 µM) of 59% and a growth inhibition ([8]; at 11.0 µM) of 67%. For the same compound, the growth inhibition ([8]; at 33.0 µM) was 80% (active), the growth inhibition ([8]; at 100.0 µM) was 83% (active) and the growth inhibition [9, 16] was 65%. The growth inhibition [9, 17] was 69%, the growth inhibition ([9]; at 50.0 µM) was 75.4% (active) and the growth inhibition ([10]; at 1.2 µM) was 30%. The growth inhibition ([10]; at 3.7 µM) was 53%, the growth inhibition [10, 16] was 12% and the growth inhibition ([10]; at 11.0 µM) was 79% (active). For the same compound, the growth inhibition ([10]; at 33.0 µM) was 95% (active), the growth inhibition [10, 17] was 83% (active) and the growth inhibition ([10]; at 50.0 µM) was 82.9% (active). The growth inhibition ([10]; at 100.0 µM) was 97% (active), the growth inhibition ([11]; at 1.2 µM) was 19% and the growth inhibition ([11]; at 3.7 µM) was 31%. For the same compound, the growth inhibition ([11]; at 11.0 µM) was 51%, the growth inhibition ([11]; at 33.0 µM) was 79% (active) and the growth inhibition ([11]; at 100.0 µM) was 87% (active). For the same compound, the growth inhibition ([12]; at 1.2 µM) was 4%, the growth inhibition ([12]; at 3.7 µM) was 16% and the growth inhibition ([12]; at 11.0 µM) was 26%. For the same compound, the growth inhibition ([12]; at 33.0 µM) was 34%, the growth inhibition ([12]; at 100.0 µM) was 38% and the growth inhibition ([13]; at 1.2 µM) was 29%. For the same compound, the growth inhibition ([13]; at 3.7 µM) was 42%, the growth inhibition ([13]; at 11.0 µM) was 67% and the growth inhibition ([13]; at 33.0 µM) was 86% (active). For the same compound, the growth inhibition ([13]; at 100.0 µM) was 91% (active), the growth inhibition [14, 16] was 43% and the growth inhibition [14, 17] was 75% (active). The growth inhibition ([14]; at 50.0 µM) was 74.7% (active), the growth inhibition ([15]; at 1.2 µM) was 34% and the growth inhibition ([15]; at 3.7 µM) was 59%. For the same compound, the growth inhibition ([15]; at 11.0 µM) was 74% (active), the growth inhibition ([15]; at 33.0 µM) was 83% (active) and the growth inhibition ([15]; at 100.0 µM) was 90% (active).
